According to PubChem BioAssay (NCATS):
Inconclusive results are not listed. Entries that show only a call come without a potency. Active and inactive are the calls of the source. Calls come from the whole dose curve; as a rule, active = well fitted curve in the direction sought with a large enough effect; inconclusive = small, poorly fitted or top-dose-only effect, or another doubt; inactive = no such curve, though single readings can be large; an effect the other way counts as inactive or inconclusive.

Assay: qHTS of pediatric cancer cell lines to identify multiple opportunities for drug repurposing: Primary screen for OHS-50 cells (AID 1347103); note: nearly all actives have a fitted effect of over 40% in size
Conditions: OHS-50 osteosarcoma viability, CellTiter-Glo luminescence, 48 h; series mostly up to 57.3 µM
In short: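 Cells (500-1,000/well) rested 5 h, then received compounds for 48 h; metabolically active cells were measured by CellTiter-Glo luminescence. Final concentrations spanned up to 46 µM (MIPE, 11-point) or 0.59 nM-46 µM (NPC, 8-point) in primary screens, 11-point in follow-ups.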
Potency is the fitted concentration of half-maximal effect.

| SMILES | Potency |
| --- | --- |
| O=C(O)c1c(Cl)c(Cl)c(Cl)c(Cl)c1-c1c2cc(I)c(=O)c(I)c-2oc2c(I)c(O)c(I)cc12 | 7.69 µM (active) |
| C[C@]12CC[C@@H]3c4ccc(O)cc4CC[C@H]3[C@H]1C[C@@H](O)[C@H]2O | inactive |
| O=C(CCN1CCN(C(=O)OCc2cc(Cl)cc(Cl)c2)CC1)c1ccc2[nH]c(=O)oc2c1 | inactive |
| CC[C@H]1OC(=O)[C@H](C)C(=O)[C@H](C)[C@@H](O[C@H]2O[C@H](C)C[C@H](N(C)C)[C@@H]2O)[C@](C)(OC)C[C@@H](C)C(=O)[C@H](C)[C@H]2N(CCCCn3cnc(-c4cccnc4)c3)C(=O)O[C@]12C | inactive |
| O=C1C[C@@H](c2ccc(O)cc2)Oc2cc(O)cc(O)c21 | inactive |
| O=C(O)CCc1nc(-c2ccccc2)c(-c2ccccc2)o1 | inactive |
| O=c1c(-c2ccc(O)cc2)coc2cc(OC3O[C@H](CO)[C@H](O)[C@H](O)[C@H]3O)cc(O)c12 (stereo partly drawn) | inactive |

Assay: qHTS of pediatric cancer cell lines to identify multiple opportunities for drug repurposing: Primary screen for RD cells (AID 1347104); note: nearly all actives have a fitted effect of over 55% in size
Conditions: RD rhabdomyosarcoma viability, CellTiter-Glo luminescence, 48 h; series mostly up to 46 µM
In short: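 Cells plated at 500-1,000/well in growth medium, compounds added after 5 h. MIPE tested at 11 points (from 0.78 nM), NPC at 8 points (from 0.59 nM). CellTiter-Glo luminescence after 48 h; concentration-response curves from primary screen.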

| SMILES | Potency |
| --- | --- |
| COCCCCC(=NOCCN)c1ccc(C(F)(F)F)cc1 | 33.2 µM (active) |
| CN(C)Cc1ccc(-c2nc3cccc4c3n2CCNC4=O)cc1 | 16.6 µM (active) |
| C[C@]12CC[C@@H]3c4ccc(O)cc4CC[C@H]3[C@H]1C[C@@H](O)[C@H]2O | inactive |
| CC1(C)O[C@H]2C[C@@H]3[C@H]4CCC5=CC(=O)C=C[C@]5(C)[C@@]4(F)[C@@H](O)C[C@]3(C)[C@]2(C(=O)CO)O1 | inactive |
| O=C(CCN1CCN(C(=O)OCc2cc(Cl)cc(Cl)c2)CC1)c1ccc2[nH]c(=O)oc2c1 | inactive |
| NC(=O)NN=Cc1ccc([N+](=O)[O-])o1 | inactive |
| O=C1NC(=O)C(=Cc2cccc(C(F)(F)F)c2)S1 | inactive |
| CCOc1ccc(Nc2nc(-c3c(C)nc4ccccn34)cs2)cc1 | inactive |
| O=C(Nc1ccccc1-c1cn2c(CN3CCNCC3)csc2n1)c1cnc2ccccc2n1 | 33.2 µM (active) |
| CC1(C)S[C@H]2[C@H](NC(=O)[C@@H](N)c3ccc(O)cc3)C(=O)N2[C@@H]1C(=O)O | 2.96 µM (active) |
| CC(C)C[C@H](CC(=O)O)C(=O)N[C@@H](Cc1c[nH]c2ccccc12)C(=O)N[C@@H](C)c1ccccc1 | inactive |
| Cc1[nH]c(C=C2C(=O)Nc3ccc(S(=O)(=O)Cc4c(Cl)cccc4Cl)cc32)c(C)c1C(=O)N1CCC[C@H]1CN1CCCC1 | 18.7 µM (active) |
| O=C(NOCC(O)CO)c1cc(Br)c(F)c(F)c1Nc1ccc(I)cc1F (stereo not drawn) | 0.148 µM (active) |
| O=C1C[C@@H](c2ccc(O)cc2)Oc2cc(O)cc(O)c21 | inactive |
| O=C(O)CCc1nc(-c2ccccc2)c(-c2ccccc2)o1 | inactive |
| O=c1c(-c2ccc(O)cc2)coc2cc(OC3O[C@H](CO)[C@H](O)[C@H](O)[C@H]3O)cc(O)c12 (stereo partly drawn) | 6.62 µM (active) |
